Measured values reported in the supplement of paper PMC13380429.

Key:
[1] = tested on: Vero E6 infected with SARS-CoV-2; assay: morphology score (similarity to uninfected cells); higher = more like uninfected cells; settings: 24 h
[2] = tested on: Vero E6 infected with SARS-CoV-2; assay: SARS-CoV-2 infection rate relative to infected DMSO; higher = more infection, active = 60 or less; settings: 24 h

| Structure (SMILES) | morphology score [1] | SARS-CoV-2 infection rate [2] |
| --- | --- | --- |
| CC(C)OC(=O)OCOP(=O)(CO[C@H](C)Cn1cnc2c(N)ncnc21)OCOC(=O)OC(C)C [tenofovir-disoproxil] (10 µM) | -0.00661 | 116% (inactive) |
| O=C1CC[C@@]2(O)[C@H]3Cc4ccc(O)c5c4[C@@]2(CCN3CC2CC2)[C@H]1O5 (10 µM) | -0.0472 | 106% (inactive) |
| [O-][n+]1cccc(CO)c1 [mepiroxol] (10 µM) | -0.0187 | 109% (inactive) |
| CN1C(=O)CC(c2ccccc2)C1=O (stereo not given) [phensuximide] (10 µM) | 0.0814 | 112% (inactive) |
| CCOc1ccc(NC(C)=O)cc1 [phenacetin] (10 µM) | -0.129 | 116% (inactive) |
| CC(/C=C1\SC(=S)N(CC(=O)O)C1=O)=C\c1ccccc1 [epalrestat] (10 µM) | 0.192 | 106% (inactive) |
| CCN(CC)c1ccc(/C=N/NC(=O)c2ccc(O)cc2)cc1 (10 µM) | -0.186 | 107% (inactive) |
| CO[C@@]1(NC(=O)C(C(=O)O)c2ccc(O)cc2)C(=O)N2C(C(=O)O)=C(CSc3nnnn3C)CO[C@@H]21 (stereo not given in full) [moxalactam] (10 µM) | -0.0497 | 110% (inactive) |
| COC(=O)c1ccc2c(c1)NC(=O)/C2=C(\Nc1ccc(N(C)C(=O)CN2CCN(C)CC2)cc1)c1ccccc1 [nintedanib] (10 µM) | -0.0524 | 108% (inactive) |
| COc1ccc2c(OCc3nnc4ccc(-c5ccccc5)nn34)ccnc2c1 (10 µM) | 0.0318 | 110% (inactive) |
